# Experimental data from article PMC7862700, “An all-to-all approach to the identification of sequence-specific readers for epigenetic DNA modifications on cytosine”.
# Tests used:
# Assay in all cases: DAPPL (digital affinity profiling via proximity ligation, sequencing); 10 mM Tris-HCl pH 7.5, 50 mM NaCl, 1 mM DTT, 4% glycerol, room temperature, 30 min; GST-TFs on glutathione beads, 16-mer random dsDNA library, 0.1% formaldehyde crosslink after washing; high values mean tight binding
# HSF1 = HSF1 (Homo sapiens, UniProt Q00613 1-529); details: protein: recombinant; tags: N-terminal GST; chain copies: 3; dsDNA, one strand shown
# Sequence of HSF1 (Q00613 whole entry, the tested form may be a part): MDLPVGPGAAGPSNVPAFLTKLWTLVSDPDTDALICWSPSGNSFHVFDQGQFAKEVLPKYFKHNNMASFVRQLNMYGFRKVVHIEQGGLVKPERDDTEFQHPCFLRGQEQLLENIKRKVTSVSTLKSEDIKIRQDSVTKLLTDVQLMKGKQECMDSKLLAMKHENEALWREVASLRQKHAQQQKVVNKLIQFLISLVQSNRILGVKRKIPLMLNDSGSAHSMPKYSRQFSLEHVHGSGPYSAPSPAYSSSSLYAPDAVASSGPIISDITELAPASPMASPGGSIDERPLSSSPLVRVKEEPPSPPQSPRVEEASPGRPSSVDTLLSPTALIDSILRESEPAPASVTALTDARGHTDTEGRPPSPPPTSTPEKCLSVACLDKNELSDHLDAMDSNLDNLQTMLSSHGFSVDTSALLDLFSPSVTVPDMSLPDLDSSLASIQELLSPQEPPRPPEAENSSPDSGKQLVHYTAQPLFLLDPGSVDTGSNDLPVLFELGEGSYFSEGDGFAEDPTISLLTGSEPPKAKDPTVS
# Outline: (§1)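 Beads coated with glutathione captured GST-fused human transcription factors that had been expressed in yeast, and the factors were then given DNA barcodes and pooled with a tag-only sample. The pools were incubated with 200 nmole of a random double-stranded 16-mer DNA library in Tris/NaCl/DTT/glycerol buffer for 30 min at room temperature, washed, crosslinked with 0.1% formaldehyde and proximity-ligated with BsaI/T4 ligase at 37 °C for 1 h. PCR amplification and Illumina NextSeq500 sequencing came last. Binding signal is each hexamer's read frequency for a factor divided by its frequency for the tag-only sample.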
# SPIC = target: T1, SPIC (Homo sapiens, UniProt Q8N5J4 1-248); details: protein: recombinant; tags: N-terminal GST; dsDNA, one strand shown
# T1 sequence: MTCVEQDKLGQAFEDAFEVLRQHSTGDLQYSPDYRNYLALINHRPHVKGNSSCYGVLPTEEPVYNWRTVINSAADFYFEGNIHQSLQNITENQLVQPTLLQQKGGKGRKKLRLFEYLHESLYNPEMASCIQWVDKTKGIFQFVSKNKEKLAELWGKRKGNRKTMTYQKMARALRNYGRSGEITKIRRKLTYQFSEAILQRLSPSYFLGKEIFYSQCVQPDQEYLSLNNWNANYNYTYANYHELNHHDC
# Outline: as §1
# CRX = CRX (Homo sapiens, UniProt O43186 1-299); details: protein: recombinant; tags: N-terminal GST; dsDNA, one strand shown
# Sequence of CRX (O43186 whole entry): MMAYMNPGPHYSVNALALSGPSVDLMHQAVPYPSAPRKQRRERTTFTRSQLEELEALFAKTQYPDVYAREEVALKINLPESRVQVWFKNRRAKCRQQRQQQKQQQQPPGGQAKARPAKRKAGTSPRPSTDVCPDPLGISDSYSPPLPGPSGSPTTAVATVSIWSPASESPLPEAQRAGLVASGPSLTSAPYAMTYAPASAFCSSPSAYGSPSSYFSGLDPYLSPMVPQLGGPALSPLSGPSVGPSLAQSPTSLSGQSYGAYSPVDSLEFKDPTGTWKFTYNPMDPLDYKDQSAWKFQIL
# Outline: as §1
# ELK3 = target: T2, ELK3 (Homo sapiens, UniProt P41970 1-407); details: protein: recombinant; tags: N-terminal GST; dsDNA, one strand shown
# T2 sequence: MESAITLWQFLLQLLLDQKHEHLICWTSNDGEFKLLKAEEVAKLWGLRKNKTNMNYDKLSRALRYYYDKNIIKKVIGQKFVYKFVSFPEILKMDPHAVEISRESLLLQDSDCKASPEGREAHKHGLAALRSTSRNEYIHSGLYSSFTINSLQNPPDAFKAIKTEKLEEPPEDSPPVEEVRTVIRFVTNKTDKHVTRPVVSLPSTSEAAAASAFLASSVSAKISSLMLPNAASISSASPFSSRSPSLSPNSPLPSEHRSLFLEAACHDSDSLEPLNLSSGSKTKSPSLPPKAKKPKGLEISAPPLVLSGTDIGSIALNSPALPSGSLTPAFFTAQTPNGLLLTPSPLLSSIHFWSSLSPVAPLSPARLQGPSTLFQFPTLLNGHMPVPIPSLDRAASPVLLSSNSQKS
# Outline: as §1
# ELF5 = target: T3, ELF5 (Homo sapiens, UniProt Q9UKW6-2 1-255); details: protein: recombinant; tags: N-terminal GST; dsDNA, one strand shown
# T3 sequence: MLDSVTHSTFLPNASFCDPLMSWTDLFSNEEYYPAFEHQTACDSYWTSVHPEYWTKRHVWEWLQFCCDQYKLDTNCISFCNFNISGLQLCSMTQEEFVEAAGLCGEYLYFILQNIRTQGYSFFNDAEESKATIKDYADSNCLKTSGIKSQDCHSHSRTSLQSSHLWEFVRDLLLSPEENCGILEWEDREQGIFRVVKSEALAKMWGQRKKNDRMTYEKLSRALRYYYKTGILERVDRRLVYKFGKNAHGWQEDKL
# Outline: as §1
# SPI1 = SPI1 (Homo sapiens, UniProt P17947 1-270); details: protein: recombinant; tags: N-terminal GST; dsDNA, one strand shown
# Outline: as §1
Sequence,binding signal (HSF1),binding signal (SPIC),binding signal (CRX),binding signal (ELK3),binding signal (ELF5),binding signal (SPI1)
CGAATC,"1.38 fold enrichment (6-mer frequency, TF over GST control)","1 fold enrichment (6-mer frequency, TF over GST control)","1.12 fold enrichment (6-mer frequency, TF over GST control)",,,
TAGGAT,"1.35 fold enrichment (6-mer frequency, TF over GST control)","1.06 fold enrichment (6-mer frequency, TF over GST control)","1.81 fold enrichment (6-mer frequency, TF over GST control)","1.03 fold enrichment (6-mer frequency, TF over GST control)","1.06 fold enrichment (6-mer frequency, TF over GST control)",
AGAGCT,"1.05 fold enrichment (6-mer frequency, TF over GST control)","1.04 fold enrichment (6-mer frequency, TF over GST control)","1.14 fold enrichment (6-mer frequency, TF over GST control)",,,"1.01 fold enrichment (6-mer frequency, TF over GST control)"
ATCAAA,"1.1 fold enrichment (6-mer frequency, TF over GST control)",,"1.31 fold enrichment (6-mer frequency, TF over GST control)","1.08 fold enrichment (6-mer frequency, TF over GST control)","1.02 fold enrichment (6-mer frequency, TF over GST control)","1.06 fold enrichment (6-mer frequency, TF over GST control)"
CCCAAA,"1.13 fold enrichment (6-mer frequency, TF over GST control)","1.04 fold enrichment (6-mer frequency, TF over GST control)","1.13 fold enrichment (6-mer frequency, TF over GST control)","1.1 fold enrichment (6-mer frequency, TF over GST control)","1.06 fold enrichment (6-mer frequency, TF over GST control)","1.15 fold enrichment (6-mer frequency, TF over GST control)"
TAGCGT,"1.04 fold enrichment (6-mer frequency, TF over GST control)","1.02 fold enrichment (6-mer frequency, TF over GST control)","1.15 fold enrichment (6-mer frequency, TF over GST control)",,,
ACTGGA,"1.56 fold enrichment (6-mer frequency, TF over GST control)","1.16 fold enrichment (6-mer frequency, TF over GST control)","1.19 fold enrichment (6-mer frequency, TF over GST control)","1.01 fold enrichment (6-mer frequency, TF over GST control)",,"1.1 fold enrichment (6-mer frequency, TF over GST control)"
CGAAGG,"1.31 fold enrichment (6-mer frequency, TF over GST control)","1.08 fold enrichment (6-mer frequency, TF over GST control)",,,,
GCGTCT,"1.01 fold enrichment (6-mer frequency, TF over GST control)","1.11 fold enrichment (6-mer frequency, TF over GST control)",,"1.13 fold enrichment (6-mer frequency, TF over GST control)","1.08 fold enrichment (6-mer frequency, TF over GST control)","1.04 fold enrichment (6-mer frequency, TF over GST control)"
TGTAAG,"1.09 fold enrichment (6-mer frequency, TF over GST control)","1.22 fold enrichment (6-mer frequency, TF over GST control)","1.32 fold enrichment (6-mer frequency, TF over GST control)","1.11 fold enrichment (6-mer frequency, TF over GST control)","1.11 fold enrichment (6-mer frequency, TF over GST control)","1.12 fold enrichment (6-mer frequency, TF over GST control)"
GGTAAA,"1.04 fold enrichment (6-mer frequency, TF over GST control)",,"1.07 fold enrichment (6-mer frequency, TF over GST control)","1.04 fold enrichment (6-mer frequency, TF over GST control)","1.1 fold enrichment (6-mer frequency, TF over GST control)","1.04 fold enrichment (6-mer frequency, TF over GST control)"
TAGTAG,"1.2 fold enrichment (6-mer frequency, TF over GST control)","1.02 fold enrichment (6-mer frequency, TF over GST control)","1.25 fold enrichment (6-mer frequency, TF over GST control)",,,
TGAAAT,"1.02 fold enrichment (6-mer frequency, TF over GST control)","1.01 fold enrichment (6-mer frequency, TF over GST control)","1.03 fold enrichment (6-mer frequency, TF over GST control)",,,"1.02 fold enrichment (6-mer frequency, TF over GST control)"
CATAAT,"1.37 fold enrichment (6-mer frequency, TF over GST control)","1.24 fold enrichment (6-mer frequency, TF over GST control)","1.93 fold enrichment (6-mer frequency, TF over GST control)",,,"1 fold enrichment (6-mer frequency, TF over GST control)"
TCGTAT,"1.06 fold enrichment (6-mer frequency, TF over GST control)","1.06 fold enrichment (6-mer frequency, TF over GST control)","1.09 fold enrichment (6-mer frequency, TF over GST control)","1.01 fold enrichment (6-mer frequency, TF over GST control)","1.01 fold enrichment (6-mer frequency, TF over GST control)","1.02 fold enrichment (6-mer frequency, TF over GST control)"
TAGGGC,"1.05 fold enrichment (6-mer frequency, TF over GST control)","1.11 fold enrichment (6-mer frequency, TF over GST control)","1.22 fold enrichment (6-mer frequency, TF over GST control)",,"1.03 fold enrichment (6-mer frequency, TF over GST control)","1.01 fold enrichment (6-mer frequency, TF over GST control)"
CGACTG,"1.02 fold enrichment (6-mer frequency, TF over GST control)","1 fold enrichment (6-mer frequency, TF over GST control)",,"1.02 fold enrichment (6-mer frequency, TF over GST control)","1.04 fold enrichment (6-mer frequency, TF over GST control)","1.04 fold enrichment (6-mer frequency, TF over GST control)"
ACAAGA,"1 fold enrichment (6-mer frequency, TF over GST control)","1.06 fold enrichment (6-mer frequency, TF over GST control)",,,,
AAGATC,"1.35 fold enrichment (6-mer frequency, TF over GST control)","1.19 fold enrichment (6-mer frequency, TF over GST control)","1.37 fold enrichment (6-mer frequency, TF over GST control)","1.02 fold enrichment (6-mer frequency, TF over GST control)","1 fold enrichment (6-mer frequency, TF over GST control)","1.04 fold enrichment (6-mer frequency, TF over GST control)"
GAACTG,,"1.26 fold enrichment (6-mer frequency, TF over GST control)",,,"1.01 fold enrichment (6-mer frequency, TF over GST control)","1.2 fold enrichment (6-mer frequency, TF over GST control)"
CAAACA,,"1.14 fold enrichment (6-mer frequency, TF over GST control)",,"1.17 fold enrichment (6-mer frequency, TF over GST control)","1.11 fold enrichment (6-mer frequency, TF over GST control)","1.14 fold enrichment (6-mer frequency, TF over GST control)"
TGCAGC,,"1.22 fold enrichment (6-mer frequency, TF over GST control)",,"1.07 fold enrichment (6-mer frequency, TF over GST control)",,"1.02 fold enrichment (6-mer frequency, TF over GST control)"
CAGCCC,,"1.13 fold enrichment (6-mer frequency, TF over GST control)",,"1.11 fold enrichment (6-mer frequency, TF over GST control)","1.01 fold enrichment (6-mer frequency, TF over GST control)","1.03 fold enrichment (6-mer frequency, TF over GST control)"
ACTGGT,,"1.07 fold enrichment (6-mer frequency, TF over GST control)",,"1.08 fold enrichment (6-mer frequency, TF over GST control)","1.03 fold enrichment (6-mer frequency, TF over GST control)","1.1 fold enrichment (6-mer frequency, TF over GST control)"
GGGGCT,,"1.01 fold enrichment (6-mer frequency, TF over GST control)","1.11 fold enrichment (6-mer frequency, TF over GST control)",,,
CACAGC,,"1.1 fold enrichment (6-mer frequency, TF over GST control)",,"1.07 fold enrichment (6-mer frequency, TF over GST control)",,
